Only some compounds are listed: those with a hit (about 3.4% of all), similar ones and a draw of the others.
SIRT5 block – inhibitors of human sirtuin-5 desuccinylase; Q9NXA8; Purified SirT5, succinyl-peptide AMC, trypsin-coupled fluorescence; inhibition, % at 15 µM; 1.1% of 330,000 active; AID 652115; in the data active = inhibition above about 15%; inconclusive = no clear call, values can overlap the other calls
Target sequence (Q9NXA8 whole entry, looked up): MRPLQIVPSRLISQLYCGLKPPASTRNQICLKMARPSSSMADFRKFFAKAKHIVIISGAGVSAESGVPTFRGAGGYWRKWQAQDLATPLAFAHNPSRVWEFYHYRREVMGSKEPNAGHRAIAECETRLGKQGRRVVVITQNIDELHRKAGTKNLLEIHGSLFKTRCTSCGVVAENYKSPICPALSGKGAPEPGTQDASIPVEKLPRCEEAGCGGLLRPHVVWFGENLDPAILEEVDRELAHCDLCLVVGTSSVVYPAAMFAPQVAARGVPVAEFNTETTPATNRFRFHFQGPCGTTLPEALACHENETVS
LGR2 inh – Drosophila LGR2 receptor signaling inhibition; HEK293 LGR2, CRE-luciferase, bursicon-stimulated, 4 h; inhibition, % at 9.99 µM; 0.35% of 380,000 active; AID 720647;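 active = drop in luminescence signal, shown as inhibition above about 50% in the replicate tests, limit read from the data, passing the limit was not always enough; inconclusive = probably only some replicates passing the limit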;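 also: agonist challenge used bursicon conditioned medium at about half maximal strength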
EWS-Fli inh – inhibitors of EWS/Fli oncoprotein transcriptional activity; A673 NR0B1-luciferase reporter, viability-normalised; inhibition, % at 12.6 µM; 0.67% of 350,000 active;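 active = mean inhibition of at least 50% after viability correction, with every replicate also passing that limit; inconclusive = mean reaches 50% but only one of two replicates passes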;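 also: firefly luciferase signal divided by Alamar Blue viability fluorescence both relative to DMSO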
PGC1a acetyl inh – PGC1a acetylation modulation, inhibitor mode | U2OS PGC1a acetylation, AlphaScreen anti-acetyl-lysine; with virally co-expressed GCN5 acetyltransferase | inhibition, % at 15.6 µM | 0.17% of 350,000 active | AID 651687;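 active = every replicate shows inhibition of at least 40%; inconclusive = mean inhibition at least 40% but some replicate below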
PAX8 reporter – PAX8 transcriptional activity inhibition. RMG-I TPO-luciferase reporter, SteadyGlo, 24 h. inhibition, % at 12.6 µM. 1.2% of 360,000 active. AID 652154;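 active = mean replicate inhibition at least 60% with every replicate also reaching 60%; inconclusive = only one of the two criteria is met; inactive = mean below 60% and not all replicates reaching 60%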;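 also: luciferase light reporting Pax8 driven TPO promoter activity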
rRNA inh HTS – selective bacterial rRNA inhibition in E. coli; E. coli WT GFP vs humanized-ribosome RFP mutants, fluorescence, 24 h; hits give low values; DMSO median 0, no signal -100; 1.6% of 350,000 active; GFP signal change (wild-type ribosome), % (concentration not given with the values);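 active = significant combined selectivity score with lowered wild-type GFP, culture density cut under 30%, mutant RFP and density less affected; inactive = any of these conditions unmet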
HepG2 tox – HepG2 cell cytotoxicity. 30 tested, under 10 active. activity change, negative = cytotoxicity, unspecified at 26 µM. shares compounds with rRNA inh HTS. HepG2 viability, ATP luminescence, 72 h;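 active = compounds whose fitted half-maximal signal-loss concentration is at most twice their highest valid dose; inconclusive = flat curve with 30 to 70% signal loss, or poor fit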
AID977621 – wild-type E. coli growth inhibition versus H69 humanized strain – H69 mutant RFP, wild-type GFP, cherry-pick, dose response; 1,900 tested, under 10 active; fluorescence, 24 h; activity change, negative = inhibition at 50 µM; shares compounds with rRNA inh HTS;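 active = Wild-type ribosome reporter drop at least double the humanized mutant ribosome reporter drop, growth loss under a set limit; inconclusive = no clear call, values can overlap the other calls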;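 also: wild-type GFP and H69 mutant RFP strains grown together 50/50 in each well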
AID977628 – E. coli growth inhibition, wild-type GFP versus h24 humanized RFP strain, dose response, h24 mutant RFP vs wild-type GFP, cherry-pick; 1,900 tested, under 10 active; E. coli WT GFP strain growth, fluorescence, 24 h; shares compounds with rRNA inh HTS; activity change, negative = inhibition at 50 µM; AID 977628;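 active = compound lowering the normal-ribosome reporter at least twice as much as the humanized-ribosome reporter, growth loss under a set limit; inconclusive = no clear call, values can overlap the other calls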;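 also: wild-type GFP and h24 humanized RFP strains co-cultured 1 to 1 per well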
A number is an active result; n = inactive; u = inconclusive; x = no result shown; ! = not confirmed by another sample.

SMILES	SIRT5 block	LGR2 inh	EWS-Fli inh	PGC1a acetyl inh	PAX8 reporter	rRNA inh HTS	AID977621	AID977628	others
S=c1[nH]nc(-c2ccc3ccccc3n2)n1-c1ccc(Cl)cc1	x	n	x	n	n	x	x	x
CCOc1ccccc1NC(=O)c1ccc2ccccc2c1	n	n	n	88	n	-25	x	u	HepG2 tox=n
O=C(NCC[C@H]1CC[C@H](NC(=O)C2CCC2)[C@H](CO)O1)c1cnccn1	n	n	n	n	n	n	x	x
COc1cccc(C(=O)Nc2cccc(-c3nc4ncccc4o3)c2C)c1	x	x	x	n	x	x	x	x
CCc1ccc2[nH]c(C(=O)Nc3ccc4c(c3)OCO4)cc2c1	n	n	n	x	n	-26	n	u
Cc1ccc(C(=O)Nc2cccc(N(C)S(C)(=O)=O)c2)cc1S(=O)(=O)Nc1ccccc1	n	n	n	n	x	-20	u	x
CCN(c1ccccc1)S(=O)(=O)c1cccc(C(=O)NCC(c2cccs2)N(C)C)c1 (centres undefined)	n	n	n	x	n	-24	x	u
O=C(COC(=O)c1n[nH]c2ccccc12)Nc1cccc(S(=O)(=O)N2CCOCC2)c1	n	n	n	x	n	-25	n	n
C/C=C/c1ccc2c(c1)O[C@@H](CN(C)C(=O)C1CCC1)[C@H](C)CN([C@H](C)CO)S2(=O)=O	x	n	n	n	x	n	x	x
C[C@@H]1CCCCO[C@@H](CN(C)S(=O)(=O)c2cn(C)cn2)[C@H](C)CN([C@H](C)CO)C(=O)c2cc(NS(=O)(=O)c3ccc(F)cc3)ccc2O1	n	n	n	x	n	n	x	x
C[C@@H]1CCCCO[C@H](CN(C)S(=O)(=O)c2cn(C)cn2)[C@@H](C)CN([C@H](C)CO)C(=O)c2cc(NS(=O)(=O)c3ccccc3)ccc2O1	n	n	n	n	n	n	x	x
CC[C@@H]1CC=CC[C@@H](C)Oc2ccccc2C(=O)N(C)[C@H](Cc2ccccc2)C(=O)N1 (mixture of isomers)	x	x	x	x	x	n	x	x
CCC(=O)N1[C@H](CO)[C@@H]2c3ccccc3N(C(=O)Nc3ccc(Cl)cc3)C[C@@H]21	n	n	n	n	n	-22	n	x
COc1cc(OC)nc(Oc2ccccc2C(=O)Oc2ccc(C)cc2)n1	n	n	n	n	x	-24	n	x
O=C(CSc1nnc(COc2cccc3cccnc23)o1)c1ccc(F)cc1	n	n	n	x	x	-25	n	n
CC(C)NC(=O)Nc1ccc2c(c1)C(=O)N([C@@H](C)CO)C[C@@H](C)[C@@H](CN(C)Cc1ccncc1)OCCCC[C@H](C)O2	n	n	x	n	n	n	x	x
Clc1ccc2nc(CN3CCCc4ccccc43)cn2c1	n	n	n	n	x	-20!	n	x
CNC[C@@H]1Oc2ccccc2CC(=O)N(C)C[C@@H]1C	x	x	x	x	x	n	x	x
O=C(c1ccccc1)C1Oc2ccccc2C2CC(c3cccs3)=NN12 (centres undefined)	n	n	n	n	n	-21	n	n
CC(C)Oc1cccc(C(=O)NC(=S)N2CCN(c3ccc(C(F)(F)F)cc3[N+](=O)[O-])CC2)c1	x	x	x	n	x	x	x	x
CCOC(=O)C1Nc2ccc(C(=O)O)cc2C2C=CCC12 (centres undefined)	n	n	n	n	n	n	x	x
CC(C)NC(=O)N1C[C@@H]2[C@H](c3ccccc31)[C@@H](CO)N2C(=O)Nc1ccccc1	x	n	n	n	n	n	x	x
c1ccc(-c2nc(-c3cccnc3)cs2)cc1	n	n	n	n	n	-24	u	x
CC(C)C#Cc1ccc([C@H]2[C@@H](CO)N3CCCCN(S(=O)(=O)Cc4ccccc4)C[C@H]23)cc1	n	n	n	n	u	n	x	x
CC(=O)c1cnc2c(-c3ccccc3)c(C(F)(F)F)nn2c1C	n	x	n	x	n	x	x	x
SMILES	SIRT5 block	LGR2 inh	EWS-Fli inh	PGC1a acetyl inh	PAX8 reporter	rRNA inh HTS	AID977621	AID977628	others
NS(=O)(=O)c1ccc(NC(=O)c2cc(Cl)sc2Cl)cc1	n	n	n	n	63	-25	n	n
O=C(c1cnc(Cc2c[nH]c3ccccc23)c(I)c1)N1CCCCC1	n	n	n	x	n	-24	n	x
Cc1ccc(-c2cc(C(=O)N/N=C/c3ccccc3O)n[nH]2)o1	n	n	x	x	n	n	x	x
C[C@@H]1NS(=O)(=O)c2c(F)cccc2O[C@@H]1c1ccccc1	x	n	n	x	n	-22	x	u
CCn1ccnc1CN1CCCC(C(=O)c2ccc3cc(OC)ccc3c2)C1 (centres undefined)	n	n	n	n	n	-33	n	n
CCN=C1NN=C(c2ccc(C)cc2)CS1	n	n	n	n	x	-23	n	n
CO[C@H]1CN(C)C(=O)c2cc(NC(=O)C3CC3)ccc2OC[C@@H](C)N(C(C)=O)C[C@@H]1C	n	n	n	n	n	n	x	x
O=S(=O)(Cc1ccccc1)N1CCCCN2[C@@H](CO)[C@@H](c3ccc(-c4cccnc4)cc3)[C@@H]2C1	n	n	n	n	n	-28	n	u
CC1=CC(C)(C)N(C(=O)CSc2nnc(C)s2)c2ccc(C)cc21	n	n	n	n	x	-17	n	u
CN1CCN(C(=O)C[C@@H]2CC[C@H]3[C@@H](COC[C@H](O)CN3C(=O)C3CC3)O2)CC1	n	n	n	n	n	n	x	x
CCC(=O)N1CC(=O)N2[C@@H](CO)[C@H](c3ccc(C#Cc4cccc(OC)c4)cc3)[C@@H]2C1	n	n	n	n	n	n	x	x
C[C@H](CO)N1C[C@H](C)[C@@H](CN(C)C(=O)CN(C)C)Oc2ncc(-c3ccc(F)cc3)cc2C1=O	n	n	n	n	x	n	x	x
C[C@@H]1CCCCO[C@H](CN(C)Cc2ccc(C(=O)Nc3ccccc3N)cc2)[C@H](C)CN([C@@H](C)CO)C(=O)c2cc(N(C)C)ccc2O1	x	x	x	x	x	n	x	x
Cc1onc(-c2ccccc2)c1C(=O)OCCOc1ccccc1F	n	n	n	n	n	n	x	x
CCC(C(=O)NC1CCCC1)n1c(-c2ccnc3ccccc23)nc2ccccc21 (centres undefined)	x	n	n	x	n	-14	n	n
CC(=O)c1c(C)nn(CC(O)COc2ccc3c(c2)CCC3)c1C (centres undefined)	n	n	n	n	x	-22	n	x
CC1=CC(C)(C)N(C(=O)CSc2nnc(N)s2)c2cc(C)c(C)cc21	x	n	x	n	x	x	x	x
